Records with an inconclusive call do not appear. Calls of active or inactive are those of the source. Unless noted, the call rests on the fitted dose curve; in most records, active means well fitted curve in the direction sought with a large enough effect in the repeat runs; inconclusive means weak or mixed curves; inactive means no such curve, though single readings can be large; an effect the other way counts as inactive or inconclusive.
Experiments:
[1] = target: Thyrotropin receptor (Homo sapiens) (UniProt P16473); experiment: qHTS assay to identify small molecule antagonists of the thyroid stimulating hormone receptor (TSHR) signaling pathway (AID 1259385; calls by dose curve; further: nearly all actives have a fitted effect of over 20% in size)
Thyrotropin receptor (Homo sapiens), sequence (P16473 whole entry, looked up): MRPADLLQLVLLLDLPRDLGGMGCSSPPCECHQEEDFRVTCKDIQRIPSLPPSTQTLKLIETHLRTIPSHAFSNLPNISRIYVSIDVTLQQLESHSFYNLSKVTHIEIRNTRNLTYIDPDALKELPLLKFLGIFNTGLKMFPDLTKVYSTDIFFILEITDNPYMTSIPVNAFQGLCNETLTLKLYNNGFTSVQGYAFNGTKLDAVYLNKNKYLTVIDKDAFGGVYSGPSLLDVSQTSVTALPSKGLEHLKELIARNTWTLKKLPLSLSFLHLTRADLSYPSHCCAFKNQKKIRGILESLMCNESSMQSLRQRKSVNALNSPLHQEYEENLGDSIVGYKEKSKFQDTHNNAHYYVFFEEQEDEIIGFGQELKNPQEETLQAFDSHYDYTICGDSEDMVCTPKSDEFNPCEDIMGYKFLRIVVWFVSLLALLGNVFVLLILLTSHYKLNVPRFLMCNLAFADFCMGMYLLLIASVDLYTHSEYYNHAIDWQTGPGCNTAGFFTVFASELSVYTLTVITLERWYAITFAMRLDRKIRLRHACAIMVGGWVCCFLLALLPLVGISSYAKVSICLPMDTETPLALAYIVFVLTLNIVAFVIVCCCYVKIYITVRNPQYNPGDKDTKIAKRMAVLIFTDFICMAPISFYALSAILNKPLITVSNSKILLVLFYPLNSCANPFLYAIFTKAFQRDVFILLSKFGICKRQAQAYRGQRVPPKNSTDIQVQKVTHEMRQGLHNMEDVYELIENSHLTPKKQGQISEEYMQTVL
How it was run: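 TSHR-HEK293 cells were plated and held 18 h at 37C/5% CO2, then given compound plus Ro20-1724 and stimulated with TSH at 1.5 ng/mL final. After 30 min at room temperature, cAMP was detected with cAMP-d2/anti-cAMP-cryptate (1 h) by fluorescence.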

[2] = target: Progesterone receptor (Homo sapiens) (UniProt P06401); experiment: qHTS assay to identify small molecule agonists of the progesterone receptor (PR) signaling pathway (AID 1346784; calls by dose curve; further: nearly all actives have a fitted effect of over 30% in size)
Progesterone receptor (Homo sapiens), sequence (P06401 whole entry, looked up): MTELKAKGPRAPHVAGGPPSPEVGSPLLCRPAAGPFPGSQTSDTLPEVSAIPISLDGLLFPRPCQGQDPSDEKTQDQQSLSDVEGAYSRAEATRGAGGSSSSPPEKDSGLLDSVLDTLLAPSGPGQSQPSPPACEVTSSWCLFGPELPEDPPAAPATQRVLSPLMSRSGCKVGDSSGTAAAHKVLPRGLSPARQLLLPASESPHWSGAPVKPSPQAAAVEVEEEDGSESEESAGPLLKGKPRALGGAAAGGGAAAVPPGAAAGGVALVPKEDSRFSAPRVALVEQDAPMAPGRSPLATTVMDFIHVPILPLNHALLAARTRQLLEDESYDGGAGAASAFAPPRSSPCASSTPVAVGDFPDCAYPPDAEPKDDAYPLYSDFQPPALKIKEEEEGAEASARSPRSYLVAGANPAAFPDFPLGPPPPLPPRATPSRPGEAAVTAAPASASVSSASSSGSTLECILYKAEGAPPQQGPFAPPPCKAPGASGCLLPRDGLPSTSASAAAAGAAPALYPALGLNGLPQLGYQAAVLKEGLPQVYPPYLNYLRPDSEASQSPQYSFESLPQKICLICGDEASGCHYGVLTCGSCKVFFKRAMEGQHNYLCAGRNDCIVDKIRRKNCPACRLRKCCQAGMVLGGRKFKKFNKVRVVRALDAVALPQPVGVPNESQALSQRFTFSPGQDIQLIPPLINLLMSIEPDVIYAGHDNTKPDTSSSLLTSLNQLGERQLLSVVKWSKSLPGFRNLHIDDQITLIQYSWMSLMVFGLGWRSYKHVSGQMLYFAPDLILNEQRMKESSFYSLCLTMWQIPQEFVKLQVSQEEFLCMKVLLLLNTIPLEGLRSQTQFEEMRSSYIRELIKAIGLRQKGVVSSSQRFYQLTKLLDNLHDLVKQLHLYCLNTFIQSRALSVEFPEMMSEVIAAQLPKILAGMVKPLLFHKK
How it was run: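 Cells (PR-UAS-bla HEK 293T, GripTite) were plated in assay medium containing 2% charcoal-stripped FBS and incubated 6 hr. Test compounds in DMSO were added for 16 hr at 37C. FRET substrate was then loaded for 2 hr at room temperature before fluorescence reading.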

[3] = target: Progesterone receptor (Homo sapiens) (UniProt P06401); experiment: qHTS assay to identify small molecule antagonists of the progesterone receptor (PR) signaling pathway (AID 1346795; active means well fitted inhibition curve with a large enough effect in the signal ratio in the repeat runs, not every such curve was filed as active; the % refers to the signal ratio)
How it was run: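 Antagonist mode: compounds tested against 1 nM (final) promegestone stimulation in HEK293T cells expressing PR-UAS-bla reporter, 16 hr at 37C, 5% CO2; beta-lactamase activity detected via B/G FRET substrate after 2 hr at room temperature.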

[4] = qHTS assay to identify small molecule antagonists of the progesterone receptor (PR) signaling pathway - cell viability counter screen (AID 1346798); further: series mostly up to about 92 µM; nearly all actives have a fitted effect of over 50% in size
How it was run: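 Counter screen for cytotoxicity: viability of PR-UAS-bla HEK293T cells was measured with CellTiter-Glo luminescence following 16 hr compound exposure in the presence of R5020.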

[5] = qHTS assay to identify small molecule agonists of the progesterone receptor (PR) signaling pathway - cell viability counter screen (AID 1346799; calls by dose curve; further: nearly all actives have a fitted effect of over 45% in size)
How it was run: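 Cells (PR-UAS-bla HEK293T) are plated at 3,000/well in 2% charcoal-stripped FBS medium, rested 6 hr, dosed and incubated 16 hr at 37C. CellTiter-Glo is then added and luminescence measured after 30 min at room temperature.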

[6] = qHTS assay to identify small molecule antagonists of the TGF-beta/Smad signaling pathway - cell viability counter screen (AID 1346824); further: nearly all actives have a fitted effect of over 50% in size
How it was run: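 SBE-bla HEK 293T cells were plated overnight at 37 C, then given compounds in DMSO plus TGF-beta1 (added as 0.25 ng/mL solution) for 5 hr. After the bla read, CellTiter-Glo was added to the same wells and luminescence read after 30 min at room temperature.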

[7] = qHTS assay to identify small molecule agonists of the TGF-beta/Smad signaling pathway - cell viability counter screen (AID 1346829); further: top concentration of the series differs between compounds; nearly all actives have a fitted effect of over 45% in size
How it was run: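 Cytotoxicity counter screen: CellTiter-Glo luminescence (30 min, room temperature) measured in the SBE-bla HEK 293T reporter wells after 5 hr compound treatment at 37 C and the 2 hr substrate step.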

[8] = qHTS assay to identify small molecule agonists of the TGF-beta/Smad signaling pathway (AID 1346859; active means well fitted activation curve with a large enough effect in the signal ratio in the repeat runs, not every such curve was filed as active; the % refers to the signal ratio; further: series mostly up to about 77 µM)
How it was run: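 Reporter line: HEK 293T with stably integrated SBE-controlled beta-lactamase. Compound exposure lasts 5 hr at 37 C and 5% CO2; substrate loading follows for 2 hr at room temperature, with emission read at 460 and 530 nm.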

[9] = target: Thyrotropin-releasing hormone receptor (Homo sapiens) (UniProt P34981); experiment: qHTS assay to identify small molecule antagonists of the thyrotropin-releasing hormone receptor (TRHR) signaling pathway (AID 1346877; active means well fitted inhibition curve with a large enough effect in the repeat runs, not every such curve was filed as active; further: series mostly up to about 51 µM)
Thyrotropin-releasing hormone receptor (Homo sapiens), sequence (P34981 whole entry, looked up): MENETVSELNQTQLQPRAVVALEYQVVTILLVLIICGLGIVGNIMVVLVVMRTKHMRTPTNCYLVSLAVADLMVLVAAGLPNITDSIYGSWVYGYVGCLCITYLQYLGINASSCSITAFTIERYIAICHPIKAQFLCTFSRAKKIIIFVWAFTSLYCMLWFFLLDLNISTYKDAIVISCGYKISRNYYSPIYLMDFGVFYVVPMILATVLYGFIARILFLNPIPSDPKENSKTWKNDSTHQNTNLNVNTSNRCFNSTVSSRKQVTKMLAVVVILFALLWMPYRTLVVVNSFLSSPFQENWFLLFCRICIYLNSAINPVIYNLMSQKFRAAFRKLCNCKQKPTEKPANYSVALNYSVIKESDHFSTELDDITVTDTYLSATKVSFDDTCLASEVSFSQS
How it was run: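 TRHR-expressing HEK293 cells loaded with calcium dye for 2 h at 37 C; compounds pre-incubated 5 min at room temperature before TRH challenge at 1 nM final. Intracellular calcium fluorescence read kinetically for 3 min; 15 concentrations in triplicate.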

[10] = target: Thyrotropin-releasing hormone receptor (Homo sapiens) (UniProt P34981); experiment: qHTS assay to identify small molecule agonists of the thyrotropin-releasing hormone receptor (TRHR) signaling pathway (AID 1346891; calls by dose curve; further: series mostly up to about 58 µM)
How it was run: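 Cells: TRHR-Hek293, seeded and incubated 18 h. Dye loading: 2 h at 37 °C. Compound added from DMSO stock by pin tool. Read-out: kinetic calcium fluorescence over 3 min.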

[11] = Human pregnane X receptor (PXR) small molecule agonists, qHTS cell viability counter screen (AID 1346977); further: nearly all actives have a fitted effect of over 50% in size
How it was run: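 Cytotoxicity counter screen run in the same wells as the PXR luciferase assay, using PXR-Luc HepG2 cells in charcoal-stripped serum medium. Viability: CellTiter-Fluor fluorescence after 24hr compound treatment.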

[12] = Caspase-3/7 induction in HepG2 cells by small molecules, qHTS assay (AID 1346978); further: nearly all actives have a fitted effect of over 15% in size
How it was run: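 Wild-type HepG2 cells (2,000/well) were settled 5 h at 37 C, 5% CO2, then exposed to compounds in DMSO for 17 h. Caspase-3/7 activity was read by luminescence 30 min after adding Caspase-Glo 3/7 reagent at room temperature.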

[13] = Caspase-3/7 induction in CHO-K1 cells by small molecules, qHTS cell viability counter screen (AID 1346979); further: nearly all actives have a fitted effect of over 35% in size
How it was run: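 Cytotoxicity counter screen run in parallel with the caspase-3/7 assay: CHO-K1 cells, 16hr compound treatment at 37C, then CellTiter-Fluor for 1hr before fluorescence reading.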

[14] = Caspase-3/7 induction in CHO-K1 cells by small molecules, qHTS assay (AID 1346980); further: nearly all actives have a fitted effect of over 15% in size
How it was run: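 Wild-type cells were seeded at 1,500 per well and settled 5 hr at 37 C, 5% CO2, then exposed to DMSO-dissolved compounds for 17 hr. Caspase-Glo 3/7 reagent was added, and luminescence was read after 30min at room temperature.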

[15] = Caspase-3/7 induction in HepG2 cells by small molecules, qHTS cell viability counter screen (AID 1346981); further: series mostly up to about 92 µM; nearly all actives have a fitted effect of over 30% in size
How it was run: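 Wild-type HepG2 cells, 2,000/well, settled 5 hr at 37 C, 5% CO2 before compound addition. Viability read by CellTiter-Fluor fluorescence, reagent added after 16 hr compound exposure, then 1 hr at 37C, in the same wells as the caspase read.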

[16] = target: Nuclear receptor subfamily 1 group I member 2 (Rattus norvegicus) (UniProt Q9R1A7); experiment: Rat pregnane X receptor (rPXR) activation by small molecules, qHTS assay (AID 1346983); settings: rPXR luciferase reporter cells, One-Glo luminescence, 24 h; hits give high values; further: nearly all actives have a fitted effect of over 20% in size
Nuclear receptor subfamily 1 group I member 2 (Rattus norvegicus), sequence (Q9R1A7 whole entry, looked up): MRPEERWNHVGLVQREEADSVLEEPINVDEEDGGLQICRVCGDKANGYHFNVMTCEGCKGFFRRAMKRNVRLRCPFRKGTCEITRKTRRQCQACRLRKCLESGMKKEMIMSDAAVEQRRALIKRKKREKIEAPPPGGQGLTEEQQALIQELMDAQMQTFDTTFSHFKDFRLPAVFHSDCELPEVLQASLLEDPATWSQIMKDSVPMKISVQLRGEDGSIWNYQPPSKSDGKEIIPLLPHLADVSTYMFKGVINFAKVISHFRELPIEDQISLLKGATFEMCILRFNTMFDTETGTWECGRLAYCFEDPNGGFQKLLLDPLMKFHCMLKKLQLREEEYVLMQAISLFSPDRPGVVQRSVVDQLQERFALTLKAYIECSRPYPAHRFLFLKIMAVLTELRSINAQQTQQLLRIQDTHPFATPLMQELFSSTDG
How it was run: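 Cell-based rPXR luciferase reporter assay, 2,000 cells per well, rested 5hr at 37 C before compound addition in DMSO, then 24 hr at 37 C. One-Glo reagent was added and luminescence read after 30 min at room temperature.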

[17] = target: Nuclear receptor subfamily 1 group I member 2 (Homo sapiens) (UniProt O75469); experiment: Human pregnane X receptor (PXR) small molecule agonists, qHTS assay (AID 1346982); further: nearly all actives have a fitted effect of over 35% in size
Nuclear receptor subfamily 1 group I member 2 (Homo sapiens), sequence (O75469 whole entry, looked up): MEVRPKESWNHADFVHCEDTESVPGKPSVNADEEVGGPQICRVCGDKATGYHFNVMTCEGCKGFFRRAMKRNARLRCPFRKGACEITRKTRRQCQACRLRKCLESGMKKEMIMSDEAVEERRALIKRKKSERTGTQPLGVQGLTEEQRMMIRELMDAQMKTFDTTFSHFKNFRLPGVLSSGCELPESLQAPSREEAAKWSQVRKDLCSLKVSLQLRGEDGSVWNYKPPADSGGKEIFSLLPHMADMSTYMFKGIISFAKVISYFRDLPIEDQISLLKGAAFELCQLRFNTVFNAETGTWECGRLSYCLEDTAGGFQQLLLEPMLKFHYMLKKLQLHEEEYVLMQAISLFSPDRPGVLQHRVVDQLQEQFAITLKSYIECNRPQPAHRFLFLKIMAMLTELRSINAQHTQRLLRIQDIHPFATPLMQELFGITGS
How it was run: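 PXR-Luc HepG2 reporter cells (CYP3A4-driven luciferase) in 5% charcoal-stripped FBS medium, plated 5 h before compound addition, then treated 24 h at 37C. Luciferase read by ONE-Glo luminescence after 30 min at room temperature.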

[18] = qHTS assay to identify small molecule agonists of the estrogen receptor alpha (ER-alpha) signaling pathway in the presence of an antagonist - cell viability counter screen (AID 1259386);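 further: series mostly up to about 92 µM; cells exposed to compounds for 22 h at 37 °C before the viability read; nearly all actives have a fitted effect of over 30% in size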
How it was run: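 Cell viability in VM7Luc4E2 cells (endogenous full-length ER-alpha) measured by CellTiter-Fluor fluorescence in the same wells as the luciferase screen. Cells pre-cultured 5 days in charcoal-stripped serum, then treated 22 h with compounds at 15 concentrations plus 10.0nM ICI-182,780.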

[19] = target: Nuclear receptor subfamily 1 group I member 2 (Homo sapiens) (UniProt O75469); experiment: CYP3A4 induction through human pregnane X receptor (PXR) by small molecules, qHTS assay (AID 1346984); further: nearly all actives have a fitted effect of over 40% in size
How it was run: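 DPX-2 HepG2 cells carrying a PXR response element and CYP3A4-promoter luciferase construct, treated with compounds 24 hr at 37C. Then P450-Glo CYP3A4 Luciferin-IPA substrate (3uM final) for 3 hr at 37C, One-Glo added, luminescence read.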

[20] = target: Nuclear receptor subfamily 1 group I member 2 (Homo sapiens) (UniProt O75469); experiment: Human pregnane X receptor (PXR) activation by small molecules, qHTS assay (AID 1346985); further: nearly all actives have a fitted effect of over 40% in size
How it was run: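 DPX-2 cells (HepG2 co-transfected with a PXR response element and a CYP3A4-promoter luciferase construct) were seeded at 2,000 per well, rested 5 hr at 37C, then exposed to DMSO-dissolved compounds for 24 hr. Activation was read as luciferase luminescence.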
On the % scale 0 is the no-effect control and ±100 the full control effect.

O=C(NCC(O)CO)c1c(I)c(C(=O)NCC(O)CO)c(I)c(N(CCO)C(=O)CO)c1I (stereo not drawn)
inactive: outcome [1] | Potency [2] | Potency [3] | Potency [4] | Potency [5] | outcome [6] | outcome [7] | outcome [8] | outcome [9] | outcome [10] | Potency [11] | Potency [12] | Potency [13] | outcome [14] | Potency [15] | max activation [16] -4.62%

COCCc1ccc(OCC2CO2)cc1 (stereo not drawn)
inactive: outcome [1] | Potency [2] | Potency [3] | Potency [4] | Potency [5] | outcome [6] | outcome [7] | outcome [8] | outcome [9] | outcome [10] | Potency [11] | Potency [12] | Potency [13] | outcome [14] | Potency [15] | Potency [17]

COCCOCCOCCOCCOCCO
inactive: outcome [1] | Potency [18] | Potency [4] | Potency [5] | outcome [6] | outcome [7] | outcome [8] | outcome [9] | outcome [10] | Potency [11] | Potency [12] | Potency [13] | outcome [14] | Potency [15] | Potency [17]

COP(=O)(OC)OC(c1ccc(Cl)cc1)P(=O)(OC)OC (stereo not drawn)
inactive: outcome [1] | Potency [2] | Potency [3] | Potency [4] | Potency [5] | outcome [6] | outcome [7] | outcome [8] | outcome [9] | outcome [10] | Potency [11] | Potency [12] | Potency [13] | outcome [14] | Potency [15] | Potency [17] | max activation [16] 4.37% | Potency [19] | Potency [20]

CC(C)NCC(O)COc1cccc2[nH]ccc12 (stereo not drawn)
inactive: outcome [1] | Potency [18] | Potency [4] | outcome [6] | outcome [7] | outcome [8] | outcome [9] | outcome [10] | Potency [11] | Potency [12] | Potency [13] | Potency [15]

Cc1ccc(S(=O)(=O)O)c(C)c1
inactive: outcome [1] | Potency [18] | Potency [3] | Potency [4] | outcome [6] | outcome [7] | outcome [8] | outcome [9] | outcome [10] | Potency [11] | Potency [12] | outcome [14] | Potency [15] | Potency [17]

CCCC(=O)C(C)=O
inactive: outcome [1] | Potency [18] | Potency [4] | Potency [5] | outcome [6] | outcome [7] | outcome [8] | Potency [11] | Potency [12] | Potency [13] | outcome [14] | Potency [15] | Potency [17]

C=C1CC/C=C(\C)CC[C@@H]2[C@@H]1CC2(C)C
inactive: outcome [1] | Potency [18] | Potency [4] | Potency [5] | outcome [6] | outcome [7] | outcome [8] | Potency [11] | Potency [12] | Potency [13] | outcome [14] | Potency [17]

O=C(NCCN1CCOCC1)c1ccc(Cl)cc1
inactive: outcome [1] | Potency [18] | Potency [3] | Potency [4] | Potency [5] | outcome [6] | outcome [7] | outcome [8] | Potency [11] | Potency [12] | Potency [13] | outcome [14] | Potency [15] | max activation [16] 1.47% | Potency [19] | Potency [20]

Reference: PubChem BioAssay (Tox21)
